The whole screen tested about 130,000 compounds, of which about 1,200 (0.92%) were called active. About 3% were inconclusive and are not listed. The entries come from a sample that favours actives as a whole. Where a call stands in place of a potency, no number is given. A number with no mark means an inactive call. The call rests on the fitted dose curve; in most records, active means well fitted cell-killing curve with a large enough effect; inconclusive means small, poorly fitted or top-dose-only effect; inactive means no such curve, though single readings can be large or run the other way.
Potency means the concentration at half of the fitted maximal effect.

This assay can be described thus: qHTS Screen for Compounds that Selectively Target Cancer Cells with p53 Mutations: Cytotoxicity of p53ts Cells at the Permissive Temperature. Further: nearly all actives have a fitted effect of over 55% in size. Conditions: H1299-p53A138V at 32C, ATP luminescence viability, 24 h; series mostly up to 46.1 µM. Put shortly:
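Viability by ATPlite luminescence after 24 h compound treatment (up to 46 uM) at the permissive 32C. Cells are H1299 carrying p53 A138V. Scale runs from DMSO basal to 100 uM tamoxifen as full kill; AC50 from Hill fits.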
A general note: In qHTS, concentration-response curves come from the screen itself.
Consider `COc1cc(NC(=O)CCn2nc(C)cc2C)cc(OC)c1OC`, for which the Potency result was “inactive”. Take `CC(C)c1nc(-c2ccccn2)no1`: the Potency entry was “inactive”.

Turning to `COc1ccc2cc(-c3nc(Cl)c4c5c(sc4n3)CC(C)CC5)c(=O)oc2c1` (centres undefined), the Potency entry is “inactive”. Regarding `CC(C)n1c(-c2cccs2)nc2ccccc21`, the Potency result was “inactive”. Still for that read-out and setting: with `CC(C)c1ccc(NC(=O)c2ccc3c(O)c(S(=O)(=O)c4ccccc4)c(=O)[nH]c3c2)cc1` the figure was 12.6 µM (active); with `NC(=O)CSc1oc(-c2cccs2)nc1S(=O)(=O)c1ccccc1`, “inactive”. Turning to `c1csc(-c2nc(-c3ccncc3)no2)c1`, the Potency entry was “inactive”. Regarding `Cc1ccccc1Nc1nn2c(=O)c3ccc(C(=O)NCCc4ccc(Cl)cc4)cc3nc2s1`, the Potency was 15.8 µM (active).

Regarding `CCC(C(=O)Nc1cccc(-c2nc3cccnc3s2)c1C)c1ccccc1` (centres undefined), the Potency result is “inactive”. With `COc1ccc(N(C)C(=O)C2CCN(S(=O)(=O)c3cc(Br)cc4c3N(C(C)=O)CC4)CC2)cc1`, the Potency result was “inactive”. As to `CC(=O)c1cccc(NC(=O)c2nc(-c3ccccc3)n(-c3cccc(C)c3)n2)c1`, the Potency entry is “inactive”. With `COc1ccccc1CNC(=O)Cn1nc(C)c2nn(-c3ccc(Cl)cc3)c(C)c2c1=O`, the Potency entry is “inactive”. Consider `CCOC(=O)c1ccc(NC(=O)c2nc(SCc3ccc(F)cc3)ncc2Cl)cc1`, for which the Potency result is “inactive”. Still for that read-out and setting: with `Cc1cc(Cl)ccc1NC(=O)Cc1ccc(NC(=O)N2CCCCc3ccccc32)cc1` the entry was “inactive”.

`Cc1c(NC(=O)Cc2ccccc2)cccc1-c1nc2cccnc2s1`: the Potency result was “inactive”. Consider `Cn1c(=O)c(C(=O)Nc2ncccn2)c(O)c2ccccc21`, for which the Potency was 12.6 µM (active). As for `c1c2c(cc3sc(N4CCCCC4)nc13)OCCO2`, the Potency is 1.26 µM (active). On to `COc1ccccc1N1CCN(C2C(=O)c3ccccc3N2C(C)=O)CC1` (centres undefined), for which the Potency result is “inactive”. `CCOc1ccccc1NC(=O)CSc1ncc(S(=O)(=O)c2ccc(C(C)(C)C)cc2)c(=O)[nH]1`: the Potency entry is “inactive”. On to `OCCCN1c2ccccc2Nc2nnc(-c3ccccc3)cc21`, for which the Potency was 12.6 µM (active). Still for that read-out and setting: under `Cn1c(COc2ccccc2C(C)(C)C)nc2ccccc21` stands “inactive”; under `CCSc1ncc(Cl)c(C(=O)Nc2cc(C)ccc2C)n1`, “inactive”. As to `Cc1ccc2nc(CC(=O)c3ccc4ccccc4c3)c(=O)[nH]c2c1`, the activity change, negative = cytotoxicity was 3.51% [at 9.22 µM]. As for `Cc1nn2c3ccccc3nc2n(C)c1=O`, the Potency result is “inactive”. Take `c1coc(-c2nc3nc4ccccc4n3nc2-c2ccco2)c1`: the Potency result was “inactive”. The same measure, in the same setting: under `O=c1oc2cc(O)ccc2cc1-c1ccc(F)cc1` stands “inactive”; under `COc1cc(NC(=O)c2noc3c2CSc2ccccc2-3)cc(OC)c1OC`, “inactive”; under `COc1cn(CC(=O)Nc2cccc(C)c2C)c(CN2CCCCC2)cc1=O`, “inactive”. For the compound `CCN(CC)S(=O)(=O)c1cc(C(=O)Nc2ccccn2)ccc1C`, the Potency was 10 µM (active). For `CCOC(=O)c1cccc(NS(=O)(=O)c2cc(-c3cnc(C)o3)ccc2OC)c1`, the Potency entry was “inactive”.

With `Cc1nn(CC(=O)N2CCN(c3cccc(C(F)(F)F)c3)CC2)c(=O)c2cc3sccc3n12`, the Potency entry was “inactive”. With `CSc1oc(-c2cccs2)nc1S(=O)(=O)c1ccc(Br)cc1`, the Potency result is “inactive”. As to `COc1ccc(-n2ncc3c(N4CCCc5ccccc54)ncnc32)cc1`, the Potency is 10 µM (active). Consider `CCN1CCC(N(Cc2ccc(F)cc2)C(=O)Nc2cc(C)ccc2C)CC1`, for which the Potency result is “inactive”. Consider `CC(=O)c1cccc(Nc2ccc3cc(S(=O)(=O)N4CCC(C)CC4)ccc3n2)c1`, for which the Potency entry was “inactive”. Regarding `Cc1nn(CC(=O)NCCc2ccccc2)c(=O)c2c1sc1ccccc12`, the Potency entry was “inactive”. The same measure, in the same setting: under `CCOc1ccc2oc(=O)cc(CN3CCN(C(=O)c4ccc(F)cc4)CC3)c2c1` stands “inactive”; under `COc1ccc(C(CCN(Cc2ccc(OC)c(OC)c2)C(=O)CCl)c2ccccc2)cc1` (centres undefined), 5.01 µM (active). Still for that read-out and setting: with `Cc1sc2ncn(CC(=O)N3CCN(c4ccc(F)cc4)CC3)c(=O)c2c1S(=O)(=O)N1CCN(c2ncccn2)CC1` the entry was “inactive”; with `CN(c1nc2ccccc2n2c(-c3ccco3)nnc12)S(=O)(=O)c1ccccc1`, “inactive”. Take `O=C(CCc1nc(CN2CCN(S(=O)(=O)c3ccc(F)cc3)CC2)no1)N1CCCCC1`: the Potency entry was “inactive”. In the case of `O=C(Nc1ccccc1Cl)N1CCC(CN2CCCCC2)CC1`, the Potency entry was “inactive”. As for `COc1ccc(C2=NC3(CCCCC3)N(CC(=O)Nc3ccc(C(C)C)cc3)C2=O)cc1`, the Potency entry is “inactive”. Turning to `COc1ccc(S(=O)(=O)NCC(c2ccc(N(C)C)cc2)N2CCc3ccccc32)cc1OC` (centres undefined), the Potency result is “inactive”.

Source of the values: PubChem BioAssay AID924 (National Center for Advancing Translational Sciences (NCATS), 2007).
